Data published in ChEMBL document CHEMBL2218924, “A broad activity screen in support of a chemogenomic map for kinase signalling research and drug discovery” (Biochem J, 2013).

Columns and labels:
[1] = target: T1, Serine/threonine-protein kinase 17A (Homo sapiens) (UniProt Q9UEE5); settings: at 10 µM
T1 sequence (whole entry): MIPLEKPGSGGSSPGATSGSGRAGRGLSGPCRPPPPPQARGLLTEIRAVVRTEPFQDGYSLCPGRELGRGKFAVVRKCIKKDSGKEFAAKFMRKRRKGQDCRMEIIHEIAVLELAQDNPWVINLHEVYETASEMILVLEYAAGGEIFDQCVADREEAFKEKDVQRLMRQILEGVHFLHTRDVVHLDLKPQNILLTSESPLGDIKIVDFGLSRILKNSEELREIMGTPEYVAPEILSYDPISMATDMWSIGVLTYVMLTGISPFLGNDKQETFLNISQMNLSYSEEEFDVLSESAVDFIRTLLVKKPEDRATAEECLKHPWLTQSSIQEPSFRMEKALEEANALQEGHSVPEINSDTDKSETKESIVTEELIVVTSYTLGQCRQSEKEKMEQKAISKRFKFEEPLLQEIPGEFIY

[2] = target: T2, Dual specificity tyrosine-phosphorylation-regulated kinase 2 (Homo sapiens) (UniProt Q92630); settings: at 1 µM
T2 sequence (whole entry): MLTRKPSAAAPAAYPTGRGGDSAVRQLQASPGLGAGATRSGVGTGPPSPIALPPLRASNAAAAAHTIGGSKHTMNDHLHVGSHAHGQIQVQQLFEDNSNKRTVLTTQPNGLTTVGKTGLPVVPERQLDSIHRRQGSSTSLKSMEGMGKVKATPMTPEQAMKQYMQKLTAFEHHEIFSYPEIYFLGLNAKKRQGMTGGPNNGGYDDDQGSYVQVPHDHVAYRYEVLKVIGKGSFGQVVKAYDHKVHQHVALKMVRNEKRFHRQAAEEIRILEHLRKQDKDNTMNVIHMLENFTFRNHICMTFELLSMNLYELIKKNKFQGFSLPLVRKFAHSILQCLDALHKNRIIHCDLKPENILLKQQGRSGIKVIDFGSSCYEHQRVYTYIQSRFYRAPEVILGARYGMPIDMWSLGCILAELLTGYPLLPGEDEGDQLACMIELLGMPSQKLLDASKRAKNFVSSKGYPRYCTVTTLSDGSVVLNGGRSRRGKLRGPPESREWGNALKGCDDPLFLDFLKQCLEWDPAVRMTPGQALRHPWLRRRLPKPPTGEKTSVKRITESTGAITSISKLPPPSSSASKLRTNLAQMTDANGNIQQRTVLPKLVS

[3] = target: T2, Dual specificity tyrosine-phosphorylation-regulated kinase 2 (Homo sapiens); settings: at 10 µM
[4] = target: T3, Ephrin type-A receptor 1 (Homo sapiens) (UniProt P21709); settings: at 1 µM
T3 sequence (whole entry): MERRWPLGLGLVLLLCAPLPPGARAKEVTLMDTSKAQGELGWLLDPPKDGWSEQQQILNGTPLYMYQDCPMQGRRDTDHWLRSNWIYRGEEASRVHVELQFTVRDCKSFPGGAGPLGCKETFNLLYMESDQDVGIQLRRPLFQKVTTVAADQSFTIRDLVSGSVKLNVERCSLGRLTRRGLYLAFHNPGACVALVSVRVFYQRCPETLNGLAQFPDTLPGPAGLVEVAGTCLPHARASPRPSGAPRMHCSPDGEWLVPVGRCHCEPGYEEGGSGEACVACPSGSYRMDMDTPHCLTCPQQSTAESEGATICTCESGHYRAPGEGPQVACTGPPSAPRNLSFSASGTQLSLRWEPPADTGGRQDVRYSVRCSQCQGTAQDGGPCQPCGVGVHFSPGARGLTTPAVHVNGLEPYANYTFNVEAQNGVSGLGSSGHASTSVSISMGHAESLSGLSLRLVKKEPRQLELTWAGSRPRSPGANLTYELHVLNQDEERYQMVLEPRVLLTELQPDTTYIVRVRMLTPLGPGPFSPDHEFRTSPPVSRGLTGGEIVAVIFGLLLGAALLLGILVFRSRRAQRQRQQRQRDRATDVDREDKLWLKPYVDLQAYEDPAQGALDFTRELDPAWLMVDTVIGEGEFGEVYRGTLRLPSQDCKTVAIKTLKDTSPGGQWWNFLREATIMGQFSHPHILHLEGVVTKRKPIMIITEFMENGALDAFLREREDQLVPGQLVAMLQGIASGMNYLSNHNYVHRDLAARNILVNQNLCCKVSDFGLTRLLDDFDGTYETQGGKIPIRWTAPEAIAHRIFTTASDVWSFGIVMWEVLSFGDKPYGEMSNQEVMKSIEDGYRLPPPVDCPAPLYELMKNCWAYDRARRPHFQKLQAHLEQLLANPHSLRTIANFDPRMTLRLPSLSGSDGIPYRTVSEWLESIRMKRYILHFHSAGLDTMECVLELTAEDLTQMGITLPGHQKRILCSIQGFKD

[5] = target: T3, Ephrin type-A receptor 1 (Homo sapiens); settings: at 10 µM
[6] = target: Ephrin type-A receptor 2 (Homo sapiens) (UniProt P29317); settings: at 1 µM
[7] = target: Ephrin type-A receptor 2 (Homo sapiens) (UniProt P29317); settings: at 10 µM
[8] = target: T4, Ephrin type-A receptor 3 (Homo sapiens) (UniProt P29320); settings: at 1 µM
T4 sequence (whole entry): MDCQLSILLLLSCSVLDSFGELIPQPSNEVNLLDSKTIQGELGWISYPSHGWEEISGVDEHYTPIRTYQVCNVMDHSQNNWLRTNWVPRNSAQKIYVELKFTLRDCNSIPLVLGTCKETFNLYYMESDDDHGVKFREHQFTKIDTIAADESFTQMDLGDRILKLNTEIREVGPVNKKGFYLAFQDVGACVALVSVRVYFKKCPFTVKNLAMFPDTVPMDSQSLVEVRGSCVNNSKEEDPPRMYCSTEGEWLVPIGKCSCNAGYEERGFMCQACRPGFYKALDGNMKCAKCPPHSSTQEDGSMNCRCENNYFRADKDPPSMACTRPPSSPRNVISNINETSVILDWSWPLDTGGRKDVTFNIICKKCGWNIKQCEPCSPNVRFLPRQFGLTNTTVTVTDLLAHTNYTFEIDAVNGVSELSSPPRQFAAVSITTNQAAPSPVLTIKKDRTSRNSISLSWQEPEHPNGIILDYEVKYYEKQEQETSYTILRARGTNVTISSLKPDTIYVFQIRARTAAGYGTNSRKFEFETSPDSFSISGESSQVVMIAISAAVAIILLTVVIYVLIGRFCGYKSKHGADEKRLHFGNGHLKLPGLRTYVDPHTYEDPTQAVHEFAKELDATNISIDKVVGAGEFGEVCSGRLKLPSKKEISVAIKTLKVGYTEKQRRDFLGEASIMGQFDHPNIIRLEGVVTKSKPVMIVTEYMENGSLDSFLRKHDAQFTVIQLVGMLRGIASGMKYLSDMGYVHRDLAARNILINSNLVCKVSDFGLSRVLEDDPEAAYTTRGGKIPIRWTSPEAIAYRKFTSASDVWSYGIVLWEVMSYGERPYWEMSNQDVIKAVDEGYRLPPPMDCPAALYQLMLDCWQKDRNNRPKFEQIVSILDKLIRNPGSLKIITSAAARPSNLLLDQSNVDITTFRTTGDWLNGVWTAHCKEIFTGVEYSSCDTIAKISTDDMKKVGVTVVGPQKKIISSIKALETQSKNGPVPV

[9] = target: T4, Ephrin type-A receptor 3 (Homo sapiens); settings: at 10 µM
[10] = target: Ephrin type-A receptor 7 (Homo sapiens) (UniProt Q15375); settings: at 1 µM
[11] = target: Ephrin type-A receptor 7 (Homo sapiens) (UniProt Q15375); settings: at 10 µM
[12] = target: T5, Ephrin type-A receptor 8 (Homo sapiens) (UniProt P29322); settings: at 1 µM
T5 sequence (whole entry): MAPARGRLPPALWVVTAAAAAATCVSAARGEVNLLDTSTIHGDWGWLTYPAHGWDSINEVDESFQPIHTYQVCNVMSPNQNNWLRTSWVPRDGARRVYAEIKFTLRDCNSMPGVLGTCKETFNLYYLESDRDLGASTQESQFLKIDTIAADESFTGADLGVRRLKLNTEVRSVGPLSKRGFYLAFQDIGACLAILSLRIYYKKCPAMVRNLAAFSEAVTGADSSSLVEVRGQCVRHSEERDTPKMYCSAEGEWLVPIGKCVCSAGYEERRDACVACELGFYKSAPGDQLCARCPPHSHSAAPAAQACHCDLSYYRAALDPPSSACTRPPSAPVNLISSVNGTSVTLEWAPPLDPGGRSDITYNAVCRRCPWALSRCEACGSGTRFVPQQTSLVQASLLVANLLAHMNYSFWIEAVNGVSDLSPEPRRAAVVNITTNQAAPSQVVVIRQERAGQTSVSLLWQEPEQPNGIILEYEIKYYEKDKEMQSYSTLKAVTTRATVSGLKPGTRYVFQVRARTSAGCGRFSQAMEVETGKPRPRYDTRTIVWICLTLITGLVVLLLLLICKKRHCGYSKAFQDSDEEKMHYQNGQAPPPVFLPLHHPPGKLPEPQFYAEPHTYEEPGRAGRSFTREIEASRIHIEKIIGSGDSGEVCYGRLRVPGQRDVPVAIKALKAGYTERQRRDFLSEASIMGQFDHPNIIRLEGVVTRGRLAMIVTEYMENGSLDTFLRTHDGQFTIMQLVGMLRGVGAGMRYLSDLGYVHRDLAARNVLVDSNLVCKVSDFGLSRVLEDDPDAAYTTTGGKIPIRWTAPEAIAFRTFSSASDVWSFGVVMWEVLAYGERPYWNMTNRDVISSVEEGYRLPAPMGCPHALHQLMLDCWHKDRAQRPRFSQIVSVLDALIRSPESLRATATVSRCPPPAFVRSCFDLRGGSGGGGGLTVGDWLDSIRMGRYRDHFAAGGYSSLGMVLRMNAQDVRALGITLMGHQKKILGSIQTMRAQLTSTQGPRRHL

[13] = target: T5, Ephrin type-A receptor 8 (Homo sapiens); settings: at 10 µM
[14] = target: T6, Ephrin type-B receptor 1 (Homo sapiens) (UniProt P54762); settings: at 1 µM
T6 sequence (whole entry): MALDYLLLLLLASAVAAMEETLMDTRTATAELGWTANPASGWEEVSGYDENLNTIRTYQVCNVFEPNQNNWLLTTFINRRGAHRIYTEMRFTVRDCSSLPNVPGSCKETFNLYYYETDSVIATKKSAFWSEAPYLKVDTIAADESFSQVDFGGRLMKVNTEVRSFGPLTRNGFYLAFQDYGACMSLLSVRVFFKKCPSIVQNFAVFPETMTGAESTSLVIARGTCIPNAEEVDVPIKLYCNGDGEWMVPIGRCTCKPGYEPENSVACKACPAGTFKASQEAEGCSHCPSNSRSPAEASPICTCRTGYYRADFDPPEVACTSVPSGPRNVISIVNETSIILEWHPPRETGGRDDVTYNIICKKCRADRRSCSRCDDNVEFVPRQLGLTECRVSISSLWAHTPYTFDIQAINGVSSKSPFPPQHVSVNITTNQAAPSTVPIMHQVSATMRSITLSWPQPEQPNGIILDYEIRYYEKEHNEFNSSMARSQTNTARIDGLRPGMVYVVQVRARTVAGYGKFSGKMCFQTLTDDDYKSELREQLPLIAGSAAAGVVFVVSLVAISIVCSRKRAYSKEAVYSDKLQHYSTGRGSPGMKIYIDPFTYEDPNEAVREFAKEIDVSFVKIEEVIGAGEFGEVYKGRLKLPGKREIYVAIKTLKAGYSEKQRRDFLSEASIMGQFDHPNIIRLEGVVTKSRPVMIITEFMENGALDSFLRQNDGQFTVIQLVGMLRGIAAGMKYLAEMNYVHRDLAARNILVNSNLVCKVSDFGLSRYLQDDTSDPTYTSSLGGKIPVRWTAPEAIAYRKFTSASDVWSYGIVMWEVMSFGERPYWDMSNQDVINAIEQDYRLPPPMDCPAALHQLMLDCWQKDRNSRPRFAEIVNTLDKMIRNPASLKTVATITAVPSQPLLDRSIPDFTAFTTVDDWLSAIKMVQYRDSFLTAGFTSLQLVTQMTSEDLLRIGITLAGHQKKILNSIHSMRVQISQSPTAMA

[15] = target: Ephrin type-A receptor 4 (Homo sapiens) (UniProt P54764); settings: at 1 µM
[16] = target: Ephrin type-A receptor 4 (Homo sapiens) (UniProt P54764); settings: at 10 µM
[17] = target: Ephrin type-A receptor 5 (Homo sapiens) (UniProt P54756); settings: at 1 µM
[18] = target: Ephrin type-A receptor 5 (Homo sapiens) (UniProt P54756); settings: at 10 µM

Ephrin type-A receptor 4 (Homo sapiens), sequence (P54764 whole entry): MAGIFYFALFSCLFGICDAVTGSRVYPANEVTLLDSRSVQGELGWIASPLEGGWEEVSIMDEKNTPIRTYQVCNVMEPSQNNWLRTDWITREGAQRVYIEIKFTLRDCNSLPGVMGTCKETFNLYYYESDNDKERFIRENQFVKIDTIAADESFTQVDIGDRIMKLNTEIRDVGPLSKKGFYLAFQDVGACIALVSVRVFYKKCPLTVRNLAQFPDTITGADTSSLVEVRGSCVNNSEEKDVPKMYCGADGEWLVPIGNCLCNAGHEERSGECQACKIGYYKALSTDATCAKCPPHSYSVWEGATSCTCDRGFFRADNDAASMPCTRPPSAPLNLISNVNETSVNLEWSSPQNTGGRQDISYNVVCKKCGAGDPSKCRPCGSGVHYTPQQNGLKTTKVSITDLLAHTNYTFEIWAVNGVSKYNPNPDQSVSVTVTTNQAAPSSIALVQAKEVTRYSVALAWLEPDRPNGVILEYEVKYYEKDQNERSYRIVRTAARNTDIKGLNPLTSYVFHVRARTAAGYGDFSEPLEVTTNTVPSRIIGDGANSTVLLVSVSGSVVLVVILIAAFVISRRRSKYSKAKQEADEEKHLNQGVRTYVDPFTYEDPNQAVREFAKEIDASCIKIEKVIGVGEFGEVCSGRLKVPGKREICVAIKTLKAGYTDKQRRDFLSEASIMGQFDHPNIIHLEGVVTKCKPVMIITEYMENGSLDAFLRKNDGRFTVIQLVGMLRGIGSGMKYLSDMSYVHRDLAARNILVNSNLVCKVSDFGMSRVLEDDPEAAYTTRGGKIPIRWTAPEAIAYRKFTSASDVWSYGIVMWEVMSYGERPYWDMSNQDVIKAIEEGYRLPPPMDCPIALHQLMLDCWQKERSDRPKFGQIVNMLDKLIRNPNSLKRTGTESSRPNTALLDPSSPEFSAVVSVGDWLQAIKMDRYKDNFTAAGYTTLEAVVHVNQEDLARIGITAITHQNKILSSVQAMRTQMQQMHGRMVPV
Ephrin type-A receptor 5 (Homo sapiens), sequence (P54756 whole entry): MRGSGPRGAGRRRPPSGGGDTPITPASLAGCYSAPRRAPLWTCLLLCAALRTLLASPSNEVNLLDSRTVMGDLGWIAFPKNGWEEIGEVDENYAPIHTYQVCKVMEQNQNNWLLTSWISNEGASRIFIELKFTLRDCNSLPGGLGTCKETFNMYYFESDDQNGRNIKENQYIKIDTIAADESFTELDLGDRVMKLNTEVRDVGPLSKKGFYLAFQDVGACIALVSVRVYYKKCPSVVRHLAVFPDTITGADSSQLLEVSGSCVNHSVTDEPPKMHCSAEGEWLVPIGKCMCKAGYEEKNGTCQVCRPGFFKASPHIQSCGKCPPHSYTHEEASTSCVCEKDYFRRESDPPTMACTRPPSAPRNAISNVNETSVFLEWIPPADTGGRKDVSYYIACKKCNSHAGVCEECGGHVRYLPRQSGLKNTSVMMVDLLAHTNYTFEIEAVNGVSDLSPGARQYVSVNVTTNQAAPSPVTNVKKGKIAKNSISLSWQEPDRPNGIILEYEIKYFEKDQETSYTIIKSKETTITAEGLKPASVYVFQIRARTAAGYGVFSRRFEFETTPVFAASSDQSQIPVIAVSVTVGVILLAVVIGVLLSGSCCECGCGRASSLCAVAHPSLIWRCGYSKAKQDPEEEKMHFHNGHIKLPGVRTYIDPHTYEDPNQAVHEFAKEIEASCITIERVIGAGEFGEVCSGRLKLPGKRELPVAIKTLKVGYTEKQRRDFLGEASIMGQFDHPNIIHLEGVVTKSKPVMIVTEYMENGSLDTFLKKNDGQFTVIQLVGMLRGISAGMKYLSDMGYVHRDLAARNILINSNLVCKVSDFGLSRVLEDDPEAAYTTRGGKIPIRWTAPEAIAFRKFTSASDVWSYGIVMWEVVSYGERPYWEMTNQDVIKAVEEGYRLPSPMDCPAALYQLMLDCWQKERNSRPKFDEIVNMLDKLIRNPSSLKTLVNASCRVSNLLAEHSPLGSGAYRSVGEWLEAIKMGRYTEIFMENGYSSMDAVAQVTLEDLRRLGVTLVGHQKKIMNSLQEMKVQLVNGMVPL
Ephrin type-A receptor 7 (Homo sapiens), sequence (Q15375 28-998 limits assumed): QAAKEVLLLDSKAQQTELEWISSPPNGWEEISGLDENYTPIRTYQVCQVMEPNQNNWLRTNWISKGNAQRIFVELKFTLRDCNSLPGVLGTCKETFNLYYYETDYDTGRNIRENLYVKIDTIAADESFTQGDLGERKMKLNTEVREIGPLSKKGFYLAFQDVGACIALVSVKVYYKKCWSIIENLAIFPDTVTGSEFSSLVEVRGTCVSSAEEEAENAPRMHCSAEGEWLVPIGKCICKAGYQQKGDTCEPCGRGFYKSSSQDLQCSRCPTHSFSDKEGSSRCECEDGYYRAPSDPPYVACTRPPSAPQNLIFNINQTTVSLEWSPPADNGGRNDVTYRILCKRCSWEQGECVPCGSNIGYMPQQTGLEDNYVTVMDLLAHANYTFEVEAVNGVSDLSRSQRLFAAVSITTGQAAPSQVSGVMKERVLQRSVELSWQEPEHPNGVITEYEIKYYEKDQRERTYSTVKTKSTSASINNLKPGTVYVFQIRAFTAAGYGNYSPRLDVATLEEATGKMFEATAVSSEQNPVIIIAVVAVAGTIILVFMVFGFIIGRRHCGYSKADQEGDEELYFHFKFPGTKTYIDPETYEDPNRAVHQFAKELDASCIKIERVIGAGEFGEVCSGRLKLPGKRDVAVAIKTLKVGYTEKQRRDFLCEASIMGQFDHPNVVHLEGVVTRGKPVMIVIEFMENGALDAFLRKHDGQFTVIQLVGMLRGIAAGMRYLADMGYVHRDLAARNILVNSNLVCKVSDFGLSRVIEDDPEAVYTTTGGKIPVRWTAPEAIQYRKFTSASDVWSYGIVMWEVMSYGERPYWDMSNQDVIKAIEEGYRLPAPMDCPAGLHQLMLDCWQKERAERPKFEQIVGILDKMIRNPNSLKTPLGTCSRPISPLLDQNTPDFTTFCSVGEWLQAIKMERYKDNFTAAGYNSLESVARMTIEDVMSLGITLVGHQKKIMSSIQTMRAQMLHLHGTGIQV
Ephrin type-A receptor 2 (Homo sapiens), sequence (P29317 whole entry): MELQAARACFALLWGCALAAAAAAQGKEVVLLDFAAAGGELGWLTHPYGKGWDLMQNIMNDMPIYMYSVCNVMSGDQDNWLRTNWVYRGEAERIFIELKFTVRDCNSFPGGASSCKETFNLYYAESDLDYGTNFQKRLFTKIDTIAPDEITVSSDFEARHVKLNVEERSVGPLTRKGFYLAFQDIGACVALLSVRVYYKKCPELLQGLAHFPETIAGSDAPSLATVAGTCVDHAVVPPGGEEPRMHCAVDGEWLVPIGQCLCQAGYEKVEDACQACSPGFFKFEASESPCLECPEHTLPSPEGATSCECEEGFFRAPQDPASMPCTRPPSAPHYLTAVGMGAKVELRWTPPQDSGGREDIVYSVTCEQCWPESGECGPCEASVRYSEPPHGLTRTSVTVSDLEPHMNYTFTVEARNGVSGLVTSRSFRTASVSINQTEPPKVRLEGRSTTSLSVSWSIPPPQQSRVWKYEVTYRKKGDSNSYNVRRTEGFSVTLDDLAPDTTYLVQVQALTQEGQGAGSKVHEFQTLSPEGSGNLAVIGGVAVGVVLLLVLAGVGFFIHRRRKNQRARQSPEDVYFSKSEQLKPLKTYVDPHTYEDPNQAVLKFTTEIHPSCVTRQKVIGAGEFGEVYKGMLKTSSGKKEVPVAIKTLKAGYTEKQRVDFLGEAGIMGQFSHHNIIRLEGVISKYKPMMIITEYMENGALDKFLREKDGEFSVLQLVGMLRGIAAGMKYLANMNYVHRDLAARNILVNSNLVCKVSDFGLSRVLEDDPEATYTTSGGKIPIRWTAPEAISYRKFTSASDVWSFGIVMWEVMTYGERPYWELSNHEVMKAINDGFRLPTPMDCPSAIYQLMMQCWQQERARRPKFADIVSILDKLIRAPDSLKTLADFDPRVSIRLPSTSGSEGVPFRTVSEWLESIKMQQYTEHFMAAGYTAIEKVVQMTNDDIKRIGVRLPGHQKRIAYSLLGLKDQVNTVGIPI

Structure (SMILES)	residual activity [1] [%]	residual activity [2] [%]	residual activity [3] [%]	residual activity [4] [%]	residual activity [5] [%]	residual activity [6] [%]	residual activity [7] [%]	residual activity [8] [%]	residual activity [9] [%]	residual activity [10] [%]	residual activity [11] [%]	residual activity [12] [%]	residual activity [13] [%]	residual activity [14] [%]	residual activity [15] [%]	residual activity [16] [%]	residual activity [17] [%]	residual activity [18] [%]
Cc1cc2ncc(-c3ccccc3)nc2cc1C	95	85	105	96	105	109	97	103	92	99	93	97	98	106	–	–	–	–
Cc1ccc(NC2=CC(=O)c3sc(C)nc3C2=O)cc1	81	85	100	95	91	95	102	92	97	90	83	89	96	81	101	112	110	100
C[C@@H](N)[C@H]1CC[C@H](C(=O)Nc2ccncc2)CC1	67	101	91	101	96	96	98	103	97	96	90	105	108	101	95	–	84	–
COc1ccc(OC)c2c(=S)c3ccccc3[nH]c12	97	90	66	113	88	96	101	90	97	92	89	96	100	97	100	105	101	96
CNc1cc2c(Nc3cccc(Br)c3)ncnc2cn1	11	90	86	72	59	94	75	93	78	90	54	98	69	93	105	95	103	92
CCN(CC)C(=O)c1ccc(Nc2nc(OCC3CCCCC3)c3nc[nH]c3n2)cc1	4	–	–	60	8	77	42	–	60	71	7	97	64	68	–	73	–	–
Nc1cccc(-c2cc3c(Oc4cccc(O)c4)ncnc3[nH]2)c1	32	89	62	2	-1	30	2	4	0	64	15	30	6	7	48	4	24	2
CC(=O)O/N=C1\C(=C2\C(=O)Nc3cc(Br)ccc32)Nc2ccccc21	31	96	92	84	71	92	59	74	38	100	79	84	77	86	112	84	99	47
